High-throughput results: PubChem, National Center for Advancing Translational Sciences (NCATS)
This is a sample that favours compounds with a hit; in the whole collection about 8.5% have one here.
RGS12 GoLoco inh: inhibitors of human Gai1-RGS12 GoLoco interaction (red fluorophore). P63096. Gai1:RGS12 GoLoco peptide FP, rhodamine, 10 min. Potency, µM (series often up to 61.6 µM), for inactives: at the highest dose activity, negative = inhibition, usual class: inhibitors. 230,000 compounds, 0.44% hits. AID 880; active = well fitted inhibition curve with a large enough effect, not every such curve was filed as active; inactive = no such curve, though single readings can be large or run the other way; note: potency is the fitted concentration of half-maximal effect; nearly all actives have a fitted effect of over 30% in size
JMJD2E inh: JMJD2E (human) inhibition | B2RXH2 | 230,000 compounds, 1.6% hits | AID 2147 | JMJD2E catalytic domain, FDH-coupled NADH fluorescence (FDH is formaldehyde dehydrogenase) | Potency, µM (series often up to 57.1 µM), for inactives: top-dose activity change, negative = inhibition, hits mostly inhibitors; active = well fitted inhibition curve with a large enough effect, not every such curve was filed as active; inconclusive = small, poorly fitted or top-dose-only effect, or another doubt; inactive = no such curve, though single readings can be large or run the other way;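 note: potency is the fitted concentration of half-maximal effect; 0% = wells with enzyme and -100% = buffer wells without enzyme; nearly all actives have a fitted effect of over 50% in size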
FBPA coupling cs: inhibits coupling enzyme system, counter-screen for aldolase hits; coupling enzyme system counterscreen, AmpLite Red fluorescence; activity change, negative = inhibition, % at 58.2 µM, hits read low; 290,000 compounds, 0.67% hits; AID 2472; in the data active = activity change below about -30%
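First, compound is pin-transferred into glyceraldehyde-3-phosphate coupling-enzyme reagent at 57.5 uM final and held 10 min at RT. Next, substrate, coupling system and AmpLite Red are added. After 20 min RT, fluorescence (525/598 nm) is read.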
Sfp inh: inhibitors of Bacillus subtilis Sfp phosphopantetheinyl transferase | Biochemical Sfp PPTase activity, qHTS | Potency, µM, for the others: largest response in the series, negative = inhibition, most hits filed as inhibitors | 310,000 compounds, 3.5% hits | AID 1490;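 note: the enzyme is Sfp with the accession as filed and its product quenches rhodamine fluorescence; potency is the fitted concentration of half-maximal effect; 0% = enzyme reaction without inhibitor and -100% = no enzyme wells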
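Compounds were incubated with enzyme (final 15 nM) for 15 min at room temperature before substrate addition started the reaction. Fluorescence at 525 nm excitation, 598 nm emission was recorded immediately and after 30 minutes.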
NPSR antagonist: neuropeptide S receptor (human) antagonism, cAMP. Potency, µM (titrated, usually from 38.3 µM), for the others: at the top dose activity change, negative = inhibition, actives largely listed as inhibitors. Q6W5P4. 220,000 compounds, 1% hits. CHO-NPSR cells, cAMP TR-FRET, antagonist mode. AID 1461; note: potency is the fitted concentration of half-maximal effect; nearly all actives have a fitted effect of over 50% in size
Target sequence (Q6W5P4 whole entry, looked up): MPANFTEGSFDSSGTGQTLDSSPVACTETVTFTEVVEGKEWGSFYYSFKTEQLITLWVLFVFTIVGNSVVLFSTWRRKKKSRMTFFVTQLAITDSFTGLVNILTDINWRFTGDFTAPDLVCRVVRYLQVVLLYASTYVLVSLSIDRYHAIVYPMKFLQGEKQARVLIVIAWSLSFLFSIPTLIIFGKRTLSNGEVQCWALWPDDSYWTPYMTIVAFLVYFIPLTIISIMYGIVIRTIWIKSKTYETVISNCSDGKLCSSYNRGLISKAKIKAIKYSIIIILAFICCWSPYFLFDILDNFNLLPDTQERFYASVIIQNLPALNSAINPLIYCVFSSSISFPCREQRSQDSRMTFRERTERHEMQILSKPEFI
ALDH1A1 block: ALDH1A1 (human) enzyme inhibition. P00352. Purified ALDH1A1, NADH fluorescence, propionaldehyde substrate. Potency, µM (titrated, usually from 75.3 µM), without a hit: top-dose activity, negative = inhibition, usual class: inhibitors. 220,000 compounds, 7.3% hits; active = well fitted inhibition curve with a large enough effect, not every such curve was filed as active; inconclusive = small, poorly fitted or top-dose-only effect, or another doubt; inactive = no such curve, though single readings can be large or run the other way;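 note: potency is the fitted concentration of half-maximal effect; plate controls were no enzyme wells and a reference inhibitor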
Starred values were filed as active, the others as inactive; ? = inconclusive; · = no result given; ! = not active in a repeat; [ ] = another dose, or the depositor's remark. Unless noted, calls come from the whole dose curve; as a rule, active = well fitted curve in the direction sought with a large enough effect; inconclusive = small, poorly fitted or top-dose-only effect, or another doubt; inactive = no such curve, though single readings can be large; an effect the other way counts as inactive or inconclusive. Unless noted, % is set by controls: 0 for no effect and ±100 for the full control effect.

SMILES	RGS12 GoLoco inh	JMJD2E inh	FBPA coupling cs	Sfp inh	NPSR antagonist	ALDH1A1 block
O=C(Oc1ccc(Cl)c2cccnc12)c1cccc([N+](=O)[O-])c1	6%	?	-13	1%	-9%	-2%
CCOc1ccc(S(=O)(=O)Nc2cc(SCC(=O)O)c(O)c3ccccc23)cc1	·	·	-62*	-84%	·	·
C=CC(C1=CC(=O)C(OC)=CC1=O)c1ccc(O)cc1 (stereo not given)	-6%	?	-35*	-75%	·	0%
O=c1[nH]c2ccccc2c(O)c1SCCO	-7%	?	-2	79µM*	-1%	-15%
CCc1ccc2c(c1)c1nnc(NN)nc1n2CC	82%	-4%	-8	-20%	-17%[46.1 µM]	2.8µM*
O=C1CN(C(=O)c2c(F)cccc2F)C(c2ccc(F)cc2)c2cc(F)ccc2N1 (stereo not given)	·	·	-2	-3%	·	·
Cn1c(N)c(C(=O)Nc2ccc(-c3ccccc3)cc2)sc1=S	-46%	6%	0	3.2µM*	?	·
COCCCNC(=S)Nc1c(C)cc(C)cc1C	-2%	6%	0	13%	5%	·
CCOC(=O)CSc1nnnn1-c1cccc2ccccc12	12%	0%	4	-2%	-15%[46.1 µM]	1.8µM*
COCCN(Cc1cc2cc(C)c(C)cc2nc1Cl)C(=O)N1CCOCC1	6%	11%	1	15%	3%	14%
CCOC(=O)c1ccc2c(c1)C1C=CCC1C(C(=O)O)N2 (stereo not given)	-3%	?	-4	?	6%[46.1 µM]	18µM*
CCOc1ccc(C2C(C#N)=C(N)Oc3cc(C)oc(=O)c32)cc1 (stereo not given)	14%	-4%	5	16%	4%	8.9µM*
CCOc1ccc(C(=O)CSCCC(=O)O)cc1	-2%	-8%	1	25µM*	-1%	?
Cc1ccsc1/C=N/n1c(-c2cc(-c3ccccc3)n[nH]2)n[nH]c1=S	16%	4%	1	71µM*	?	-2%
O=C(O)CCNS(=O)(=O)c1ccc2ccccc2c1	-1%	6%	9	-1%	-3%[46.1 µM]	?
Cc1ccc(C(C(=O)NC2CCCCC2)N(Cc2cccnc2)C(=O)C2COc3ccccc3O2)o1 (stereo not given)	76%	-4%	3	-11%	?	13µM*
CCC(C(=O)Nc1ccsc1C(=O)OC)c1ccccc1 (stereo not given)	-1%	-2%	2	-26%	-52%	11µM*
CC1CCCCN1C(=O)CCS(=O)(=O)c1cccc2nonc12 (stereo not given)	-7%	-7%	2	24%	6%	?
Cc1ccc(N/N=C/c2ccc3c(c2)OCCO3)cc1Cl	1%	0%	0	-10%	19%	13µM*
O=C(O)c1ccc(N=Nc2c(-c3ccccc3)[nH]oc2=O)cc1	·	·	10	-4%	·	·
Cc1cc[n+](-c2[nH]c(=O)sc2/C=N/N=C(\[O-])c2ccccc2)cc1	12%	?	7	?	19%	13µM*
COc1ccc(C(=O)N2CC(=O)N(CCc3ccccc3)C(=O)C2)cc1OC	-4%	1%	1	8%	-3%[46.1 µM]	-10%
Cc1ccc(C(=O)c2c[nH]c(C(=O)NCc3cccnc3)c2)cc1	11%	-8%	-2	-6%	-26%[46.1 µM]	?
Cn1cccc1/C=N/N1CCN(c2ccccc2)CC1	-77%	?	2	28µM*	0%	14µM*
C/C(=N\Nc1nc2c(s1)CCCC2)c1ccccc1	-8%	?	-6	?	-19%[46.1 µM]	25µM*
CC1CC(C)CN(C(=O)CCNS(=O)(=O)c2ccc3c(c2)CCC(=O)N3)C1 (stereo not given)	1%	13%	1	22%	7%	4%
Cc1cc[n+](-c2[nH]c(=O)sc2/C=N/N=C(\[O-])c2ccncc2)cc1	·	·	·	-10%	·	·
CC(C)(C)C1=Nn2c(nnc2-c2ccccn2)SC1	5%	-23%	-13	56µM*	16%[46.1 µM]	?
Cc1ccc(C)c(N2CC(C(=O)OCC(=O)Nc3cc(C)on3)CC2=O)c1 (stereo not given)	·	·	0	9%	·	·
